Data on nine molecules can be found in PubChem BioAssay.

Activity calls are given as the source filed them.

Test [1] is described as follows: optical density shifts of acrAB sulA E. coli – strain DRC41, OD650, 48 h, E. coli filamentation inducer project, primary screen (AID 1152).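 Further: E. coli MC1000 strain DRC41 lacking acrAB efflux pump and sulA.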 Particulars: higher = more signal, called active from +8 up or from −8 down.
The nature of test [2]: probe aLefty1 binding on compound microarray – biochemical, small-molecule microarray, 635/667 nm fluorescence, primary screen (AID 1153).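 Further: score merges spot fluorescence with signal-to-noise ratio from the scanned slide images.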 Particulars: higher = more signal.
Test [3] is described as follows: plasmodial surface anion channel blockers, osmotic lysis – cell-based, P. falciparum Indochina, OD700, 1 h, primary screen (AID 1154). Particulars: P. falciparum Indochina infected RBC osmotic lysis, higher = more signal, called active from +8 up or from −8 down.
Test [4] can be described thus: plasmodial surface anion channel blockers, osmotic lysis – cell-based, P. falciparum Indochina, OD700, 2 h, primary screen (AID 1155).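 Further: lysis reports solute entry through the parasite surface anion channel PSAC.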 Particulars: P. falciparum Indochina infected erythrocytes, higher = more signal, called active from +8 up or from −8 down.
A short description of test [5]: changes in parasitized red cell lysis, either direction – P. falciparum Indochina, OD700, 3 h, PSAC antagonist project, primary screen (AID 1156). The conditions noted are these: P. falciparum-infected erythrocytes, osmotic lysis, higher = more signal, called active from +8 up or from −8 down.
Test [6] can be described thus: plasmodial surface anion channel blockers, osmotic lysis – cell-based, P. falciparum Indochina, OD700, 18 h, primary screen (AID 1157). The conditions noted are these: P. falciparum Indochina infected erythrocytes, osmotic lysis OD700, 18 h; higher = more signal, called active from +8 up or from −8 down.
Test [7] is described as follows: S6 kinase pathway phospho-S6 level changes – cell-based, A549, cytoblot, luminescence, serum-stimulated, primary screen (AID 1158).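 Further: serum-stimulated A549 lung adenocarcinoma cells; signal is phosphorylated S6 detected by cytoblot immunostaining with HRP secondary.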 Particulars: 5 h, higher = more signal.
Test [8] addresses NADPH oxidase 2 (Homo sapiens) (UniProt P04839). As to the kind of experiment: compounds shifting NOX2 Amplex Red fluorescence – cell-based, HEK293-NOX2, PMA-stimulated, NOX inhibitor project, primary screen (AID 1159). Further: test concentration not given here. The conditions noted are these: 45 min, higher = more signal, called active from +8 up or from −8 down.
For test [9], the target named is NADPH oxidase 4 (Homo sapiens) (UniProt Q9NPH5). As to the kind of experiment: compounds shifting NOX4 Amplex Red fluorescence – cell-based, HEK293-NOX4, tetracycline-induced, NOX inhibitor project, primary screen (AID 1160). Particulars: HEK293-NOX4, Amplex Red H2O2 fluorescence, 45 min; higher = more signal, called active from +8 up or from −8 down.
Test [10] concerns the target NADPH oxidase 5 (Homo sapiens) (UniProt Q96PH1). The test is described as follows: compounds shifting NOX5 Amplex Red fluorescence – cell-based, HEK293-NOX5, NOX inhibitor project, primary screen (AID 1161). Particulars: HEK293-NOX5, ionomycin, 45 min, higher = more signal.
Test [11] can be described thus: compound effects on lung adenocarcinoma cell viability – A549, calcein-AM fluorescence, 48 h, basal, profiling panel (AID 1162). Further: test concentration not given here. Particulars: higher = more signal.
Test [12] can be described thus: compound effects on differentiated 3T3-L1 adipocyte viability – cell-based, 3T3-L1 adipocytes, calcein-AM fluorescence, 48 h, basal, profiling panel (AID 1163). Further: test concentration not given here. Particulars: 3T3-L1 adipocytes viability, higher = more signal.
Test [13] can be described thus: compound effects on hepatocellular carcinoma cell viability – HepG2, calcein-AM fluorescence, 48 h, basal, profiling panel (AID 1164). Further: test concentration not given here. The conditions noted are these: higher = more signal.
The nature of test [14]: compound effects on multiple myeloma cell viability – MM1S, calcein-AM fluorescence, 48 h, basal, profiling panel (AID 1165).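 Further: viability of MM1S multiple myeloma cells under basal unstimulated conditions; test concentration not given here.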 Particulars: higher = more signal.
A short description of test [15]: calcein-AM signal in unstimulated myeloma cells – cell-based, calcein-AM fluorescence, 48 h, PK04 Diversity Set, profiling panel (AID 1166).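 Further: cells grown under basal conditions without added stimulus; test concentration not given here.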 Particulars: RPMI8226 myeloma viability, higher = more signal.
Test [16] in a line: JC-1 mitochondrial signal, unstimulated HepG2 cells – cell-based, JC-1 fluorescence, 24 h, 100 nL compound, profiling panel (AID 1167). Further: test concentration not given here. The conditions noted are these: HepG2 mitochondrial potential, higher = more signal.
Test [17] is described as follows: JC-1 mitochondrial signal, unstimulated adipocytes – cell-based, JC-1 fluorescence, 3T3-L1 adipocytes, 24 h, 100 nL compound, profiling panel (AID 1168). Further: test concentration not given here. Particulars: JC-1 mitochondrial fluorescence, higher = more signal, called active from +8 up or from −8 down.
Test [18] is described as follows: JC-1 mitochondrial signal, unstimulated myeloma cells – cell-based, JC-1 fluorescence, RPMI8226, 24 h, 100 nL compound, profiling panel (AID 1169). Further: test concentration not given here. The conditions noted are these: JC-1 mitochondrial potential fluorescence, higher = more signal.
A short description of test [19]: JC-1 mitochondrial signal, unstimulated MM1S myeloma – cell-based, JC-1 fluorescence, 24 h, 100 nL compound, profiling panel (AID 1170). Further: test concentration not given here. Particulars: MM1S mitochondrial potential, higher = more signal.
A short description of test [20]: resazurin metabolic signal in A549 cells – cell-based, resazurin fluorescence, 24 h, PK04 Diversity Set, profiling panel (AID 1171). Further: test concentration not given here. The conditions noted are these: A549 viability, higher = more signal, called active from +8 up or from −8 down.

Chain of NADPH oxidase 5 (Homo sapiens) (Q96PH1 whole entry, looked up): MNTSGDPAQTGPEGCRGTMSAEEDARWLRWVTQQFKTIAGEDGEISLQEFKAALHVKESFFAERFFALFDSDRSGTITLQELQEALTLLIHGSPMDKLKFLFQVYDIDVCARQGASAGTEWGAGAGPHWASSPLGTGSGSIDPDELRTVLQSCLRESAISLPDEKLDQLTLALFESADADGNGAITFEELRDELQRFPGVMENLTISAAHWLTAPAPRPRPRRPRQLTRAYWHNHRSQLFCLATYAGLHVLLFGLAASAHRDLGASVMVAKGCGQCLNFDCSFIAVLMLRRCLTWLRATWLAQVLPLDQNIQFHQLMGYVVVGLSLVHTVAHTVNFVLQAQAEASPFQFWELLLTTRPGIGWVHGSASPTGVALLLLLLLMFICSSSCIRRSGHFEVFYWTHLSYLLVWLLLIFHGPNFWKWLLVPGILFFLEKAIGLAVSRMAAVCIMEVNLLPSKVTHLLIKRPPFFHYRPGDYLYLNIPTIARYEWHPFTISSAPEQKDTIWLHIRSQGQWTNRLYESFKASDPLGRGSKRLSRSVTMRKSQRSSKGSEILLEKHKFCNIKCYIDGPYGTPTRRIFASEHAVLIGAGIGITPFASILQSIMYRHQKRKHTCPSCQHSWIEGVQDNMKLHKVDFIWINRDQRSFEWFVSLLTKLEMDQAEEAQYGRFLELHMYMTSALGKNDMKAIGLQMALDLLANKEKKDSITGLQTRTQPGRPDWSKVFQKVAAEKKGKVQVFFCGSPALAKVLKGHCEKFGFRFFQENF
Chain of NADPH oxidase 2 (Homo sapiens) (P04839 whole entry, looked up): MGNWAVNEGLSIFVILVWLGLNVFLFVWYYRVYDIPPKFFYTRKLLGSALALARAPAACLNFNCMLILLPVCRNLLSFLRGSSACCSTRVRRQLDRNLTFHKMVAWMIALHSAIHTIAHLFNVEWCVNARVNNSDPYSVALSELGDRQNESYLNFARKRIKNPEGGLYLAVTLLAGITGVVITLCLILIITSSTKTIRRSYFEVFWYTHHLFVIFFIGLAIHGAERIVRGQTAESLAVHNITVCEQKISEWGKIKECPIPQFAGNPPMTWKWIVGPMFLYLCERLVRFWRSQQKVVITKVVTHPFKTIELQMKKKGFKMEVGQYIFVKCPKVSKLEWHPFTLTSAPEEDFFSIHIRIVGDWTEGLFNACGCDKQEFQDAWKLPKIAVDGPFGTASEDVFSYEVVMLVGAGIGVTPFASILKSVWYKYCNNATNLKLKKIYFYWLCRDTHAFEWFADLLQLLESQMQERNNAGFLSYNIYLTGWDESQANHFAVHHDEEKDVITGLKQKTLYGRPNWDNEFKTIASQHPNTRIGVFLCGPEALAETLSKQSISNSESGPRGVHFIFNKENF
Chain of NADPH oxidase 4 (Homo sapiens) (Q9NPH5 whole entry, looked up): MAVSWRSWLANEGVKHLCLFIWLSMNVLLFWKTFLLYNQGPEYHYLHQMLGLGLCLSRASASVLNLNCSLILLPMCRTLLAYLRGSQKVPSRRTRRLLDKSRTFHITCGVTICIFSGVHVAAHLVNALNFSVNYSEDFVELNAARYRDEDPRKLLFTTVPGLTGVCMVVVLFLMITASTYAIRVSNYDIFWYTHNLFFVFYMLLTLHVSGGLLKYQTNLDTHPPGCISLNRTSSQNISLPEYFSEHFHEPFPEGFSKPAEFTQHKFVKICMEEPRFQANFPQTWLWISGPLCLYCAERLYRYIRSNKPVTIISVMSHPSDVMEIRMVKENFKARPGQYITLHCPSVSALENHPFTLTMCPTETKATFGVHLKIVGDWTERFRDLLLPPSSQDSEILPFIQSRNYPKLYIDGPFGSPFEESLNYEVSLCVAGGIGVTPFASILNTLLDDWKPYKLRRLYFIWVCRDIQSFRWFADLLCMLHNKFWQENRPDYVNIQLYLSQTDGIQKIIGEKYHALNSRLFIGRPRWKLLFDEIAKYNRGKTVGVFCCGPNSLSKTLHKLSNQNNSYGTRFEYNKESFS

For `CON=C[C@@H](C)[C@H](OCc1ccccc1)C(C)C`, the z-score in test [1] is -2.85 (inactive); in [3] it was 0.0221 (inactive); in [4], 0.234 (inactive); in test [5], 0.718 (inactive); in test [6] it was -1.37 (inactive); in test [7], 0.564. The z-score was -0.307 (inactive) in [8]; -1.21 (inactive) in test [9]; -0.786 in [10]; -1.1 in test [11]; 0.425 in [12]; -0.0832 in test [13]. Further, the z-score in test [14] was -0.43; in test [15] it was -1.01; in test [16] it was 0.0714; in test [17] it was 0.634 (inactive); in test [18], -0.408; in test [19] it was 0.699. The z-score in test [20] is 0.073 (inactive). In test [2], this molecule displayed a composite z-score of -0.378.

Turning to `O=C1C[C@@H](O)[C@@H](O)[C@@H]2[C@@H]3C(=O)N(Cc4ccccc4)C(=O)[C@@H]3CC[C@@H]12`, the z-score in test [1] is -0.861 (inactive); in test [3], -0.0483 (inactive); in test [4] it was 0.141 (inactive); in test [5], 0.0313 (inactive); in [6], -0.014 (inactive); in [7], -0.224. The z-score is 1.04 (inactive) in test [8]; 0.286 (inactive) in [9]; -0.0644 in test [10]; 0.249 in test [11]; -0.118 in [12]; 0.208 in [13]. Besides, the z-score was 0.0158 in test [14]; -0.499 in [15]; -0.229 in test [16]; 0.377 (inactive) in test [17]; 0.139 in test [18]; 0.431 in test [19]. Moreover, in test [20], the z-score was 1.11 (inactive). In [2], the composite z-score is -0.0559.

As to `CO[C@@H]1COC(=O)[C@@H](C)COC(=O)[C@@H](C)NC(=O)CC=C[C@@H]1C`, the z-score in test [1] was -0.294 (inactive); in test [3], -1.15 (inactive); in test [4] it was -1.26 (inactive); in test [5], 0.645 (inactive); in test [6] it was -0.858 (inactive); in test [7], 1. In addition, the z-score in test [8] was -0.675 (inactive); in test [9] it was -2.43 (inactive); in test [10] it was -2.91; in test [11], -0.448; in test [12], 1.25; in test [13] it was -1.45. The z-score in [14] is -0.539; in test [15] it was -1.86; in [16] it was 0.2; in test [17] it was -0.189 (inactive); in [18], 0.0701; in [19], -1.48. Further, in [20], the z-score is 0.512 (inactive). Also, the composite z-score in [2] was determined as 0.682.

Take `CON=Cc1ccc(C(=O)N2[C@H](c3ccc(C)cc3)[C@@H](C)CC[C@H]2C(=O)OC)cc1`: the z-score in test [1] was -0.134 (inactive); in [3], 1.65 (inactive); in [4], 1.25 (inactive); in [5] it was 0.0014 (inactive); in test [6] it was 1.1 (inactive); in [7] it was -0.0424. For the same molecule, the z-score in test [8] was -0.88 (inactive); in test [9], -0.304 (inactive); in test [10], -0.376; in test [11], 0.281; in test [12] it was 0.0609; in test [13], -0.296. Moreover, the z-score was 0.336 in [14]; 0.0411 in [15]; 0.129 in test [16]; 0.345 (inactive) in [17]; 0.344 in [18]; 1.07 in [19]. Further, the z-score in test [20] was 1.03 (inactive). The composite z-score in test [2] was -0.147.

Turning to `CCc1cc2c(nc1CC)CCN(CCC(C)=NO[C@H](C)c1cn([C@@H]3COC[C@H]3O)nn1)C2`, the z-score was 0.211 (inactive) in [1]; 1.34 (inactive) in [3]; 0.72 (inactive) in test [4]; 0.322 (inactive) in test [5]; 0.367 (inactive) in [6]; -0.656 in test [7]. Further, the z-score was -0.539 (inactive) in [8]; -0.138 (inactive) in test [9]; 0.779 in test [10]; 0.821 in test [11]; -0.744 in [12]; 1.75 in test [13]. Moreover, the z-score in [14] was 0.546; in [15], -0.329; in test [16], 0.338; in [17] it was 0.367 (inactive); in test [18] it was -0.121; in [19], -0.676. In addition, the z-score in [20] is -0.574 (inactive). For the same molecule, in [2], the composite z-score worked out at 0.199.

In the case of `COC(=O)[C@@H]1CC[C@@H](C)[C@H](c2ccc(Br)cc2)N1`, the z-score was -0.394 (inactive) in test [1]; 0.121 (inactive) in [3]; -0.0391 (inactive) in test [4]; -0.242 (inactive) in test [5]; -0.191 (inactive) in test [6]; 0.333 in [7]. The z-score in test [8] was -3.29 (inactive); in test [9] it was -0.185 (inactive); in test [10] it was -0.781; in test [11], 0.376; in test [12], 0.931; in test [13], 0.232. Also, the z-score in [14] was -0.749; in test [15], 0.628; in test [16], 0.307; in test [17] it was -0.00943 (inactive); in test [18], 0.273; in test [19], 1.23. Moreover, the z-score in [20] is 0.316 (inactive). In [2], this molecule had a composite z-score of 0.0962.

For `CCC=CCCC(OC(=O)c1ccc(Br)cc1)C1=CCCCC1=O` (stereo not given), the z-score was -0.686 (inactive) in [1]; 3.4 (inactive) in test [3]; 0.626 (inactive) in [4]; -0.0019 (inactive) in [5]; -0.366 (inactive) in test [6]; 0.86 in test [7]. The z-score was -0.126 (inactive) in test [8]; -0.534 (inactive) in [9]; -3.12 in [10]; -0.211 in test [11]; -0.648 in [12]; -0.805 in test [13]. For the same molecule, the z-score in [14] is -3.68; in test [15] it was -3.51; in test [16] it was -1.12; in [17], -0.711 (inactive); in test [18] it was -0.449; in [19], -1.97. The z-score in [20] is 0.863 (inactive). Moreover, the composite z-score in test [2] was -0.3.

For `C[C@@H](c1ccccc1)N1C(=O)[C@H]2[C@H]3[C@H](O)[C@H](O)CC(=O)[C@H]3CC[C@H]2C1=O`, the z-score was 0.477 (inactive) in test [1]; -0.74 (inactive) in test [3]; 0.0593 (inactive) in test [4]; -0.105 (inactive) in [5]; 0.0091 (inactive) in test [6]; 0.297 in test [7]. Also, the z-score in test [8] is -0.522 (inactive); in test [9], 0.05 (inactive); in test [10] it was 0.811; in test [11] it was 0.614; in [12] it was 0.205; in [13], 0.92. For the same molecule, the z-score in [14] was 0.358; in [15] it was -0.094; in test [16] it was 0.311; in test [17], 1.27 (inactive); in [18] it was -0.826; in test [19], 1.05. Also, the z-score in test [20] was 0.288 (inactive). Also, the composite z-score in [2] was -0.196.

`CO[C@H]1COC(=O)[C@H](C)NC(=O)[C@@H](C)COC(=O)[C@H]2CCCN2C(=O)CC=C[C@H]1C`: the z-score in test [1] was -0.0911 (inactive); in [3], 0.551 (inactive); in test [4] it was 0.453 (inactive); in test [5] it was 0.603 (inactive); in test [6], 0.293 (inactive); in [7], 0.203. The z-score in test [8] is -0.752 (inactive); in test [9] it was 0.0917 (inactive); in test [10] it was 0.363; in test [11], -0.622; in test [12], -0.321; in test [13], -0.0694. Moreover, the z-score in test [14] is -0.151; in [15] it was 0.353; in test [16], 0.132; in [17], -0.658 (inactive); in [18] it was -0.0639; in test [19], -1.01. Also, the z-score in [20] was -0.463 (inactive). This molecule showed a composite z-score in test [2] of -0.194.
